What all share (assay type): functional
Assay [1] relates to Plasmodium falciparum. As to the kind of experiment: GSK_TCMDC: Inhibition of Plasmodium falciparum 3D7 in whole red blood cells, using parasite LDH activity as an index of growth. Test compounds present at 2uM.
For assay [2], the system named is Plasmodium falciparum. Put plainly: GSK_TCMDC: Inhibition of Plasmodium falciparum Dd2 in whole red blood cells, using parasite LDH activity as an index of growth. Test compounds present at 2uM.
In a further assay the test system is HepG2. Put plainly: GSK_TCMDC: Percent inhibition of human HepG2 cell line. Test compounds present at 10uM.

Inhibition data for eleven compounds are collected here from ChEMBL document CHEMBL1157539, “Thousands of chemical starting points for antimalarial lead identification” (Nature, 2010).

For orientation: Inhibition means the change of the read-out against control, counted positive when it falls. High values mean strong suppression, low ones little suppression.

In the case of `c1ccc(C(c2ccccc2)N2CCN(C(c3cccnc3)c3nnnn3C3CCCC3)CC2)cc1` (stereo not drawn), the Inhibition in the assay with Plasmodium falciparum [1] was 83%; in the assay with Plasmodium falciparum [2], 59%; with HepG2 it was 4%.
The matching figures for `COc1cc(CCCOc2c(N)nc(N)nc2N)cc(OC)c1OC`: 88%, 0% and 8%.
The matching figures for `Cc1cccc2nc(O)c([N+](=O)[O-])c(O)c12`: 95%, 0% and 0%.
The like results for `N#Cc1cc([N+](=O)[O-])ccc1-n1nc(-c2cccc(Cl)c2)n(CC2CCCO2)c1=S` (stereo not drawn) were, in that order, 91%, 89% and 0%.
Take `O=C(N[C@H]1CCN(Cc2ccc(OCCN3CCNCC3)c(Cl)c2)C1)c1ccc(Cl)c(Cl)c1.O=C(O)C(F)(F)F`: the Inhibition amounted to 100% with Plasmodium falciparum [1], 5% in the assay on Plasmodium falciparum [2] and 50% in the assay on HepG2.
The matching figures for `COc1cc2c(cc1OC)CC(NCCCCCCNCCc1ccc(Cl)cc1)CC2.Cl` (stereo not drawn): 98%, 0% and 50%.
The like results for `Cc1cccc2nc(C3CCN(CC4CCN(C(=O)/C=C/c5ccc(Cl)c(Cl)c5)CC4)CC3)[nH]c12` were, in that order, 100%, 79% and 46%.
With `Cc1cc(Nc2ccc(O)cc2)nc2cccc(O)c12`, the Inhibition with Plasmodium falciparum [1] came to 99%; in the assay on Plasmodium falciparum [2] it was 28%; in the assay with HepG2, 22%.
The like results for `Cc1cccc2nc(-c3ccc(-c4cccc(CNCCCNS(C)(=O)=O)c4)s3)[nH]c12.O=C(O)C(F)(F)F` were, in that order, 99%, 19% and 20%.
As for `COc1ccc(Cn2c(Nc3cccc(C(F)(F)F)c3)nc3ccc(C(=O)NCCN4CCCC4)cc32)cc1Cl`, the Inhibition is on record as 100% in the assay on Plasmodium falciparum [1], 6% in the assay on Plasmodium falciparum [2] and 14% with HepG2.
As to `O=C(COc1ccccc1)N(Cc1ccc(-c2ccc(CNC3Cc4ccccc4C3)cc2)cc1)C1CCNCC1.O=C(O)C(F)(F)F`, the results for the Inhibition with Plasmodium falciparum [1], in the assay with Plasmodium falciparum [2] and with HepG2 were 100%, 8% and 26%, respectively.
